The record followed here is ChEMBL document CHEMBL2218924, “A broad activity screen in support of a chemogenomic map for kinase signalling research and drug discovery” (Biochem J, 2013).

In test [1] the target is Interleukin-1 receptor-associated kinase 1 (Homo sapiens) (UniProt P51617). The settings on record: at 1 µM.
The target is the same in test [2]. The settings on record: at 10 µM.
Test [3] deals with Tyrosine-protein kinase JAK2 (Homo sapiens) (UniProt O60674). The settings on record: at 1 µM.
Sequence of Tyrosine-protein kinase JAK2 (Homo sapiens) (O60674 whole entry): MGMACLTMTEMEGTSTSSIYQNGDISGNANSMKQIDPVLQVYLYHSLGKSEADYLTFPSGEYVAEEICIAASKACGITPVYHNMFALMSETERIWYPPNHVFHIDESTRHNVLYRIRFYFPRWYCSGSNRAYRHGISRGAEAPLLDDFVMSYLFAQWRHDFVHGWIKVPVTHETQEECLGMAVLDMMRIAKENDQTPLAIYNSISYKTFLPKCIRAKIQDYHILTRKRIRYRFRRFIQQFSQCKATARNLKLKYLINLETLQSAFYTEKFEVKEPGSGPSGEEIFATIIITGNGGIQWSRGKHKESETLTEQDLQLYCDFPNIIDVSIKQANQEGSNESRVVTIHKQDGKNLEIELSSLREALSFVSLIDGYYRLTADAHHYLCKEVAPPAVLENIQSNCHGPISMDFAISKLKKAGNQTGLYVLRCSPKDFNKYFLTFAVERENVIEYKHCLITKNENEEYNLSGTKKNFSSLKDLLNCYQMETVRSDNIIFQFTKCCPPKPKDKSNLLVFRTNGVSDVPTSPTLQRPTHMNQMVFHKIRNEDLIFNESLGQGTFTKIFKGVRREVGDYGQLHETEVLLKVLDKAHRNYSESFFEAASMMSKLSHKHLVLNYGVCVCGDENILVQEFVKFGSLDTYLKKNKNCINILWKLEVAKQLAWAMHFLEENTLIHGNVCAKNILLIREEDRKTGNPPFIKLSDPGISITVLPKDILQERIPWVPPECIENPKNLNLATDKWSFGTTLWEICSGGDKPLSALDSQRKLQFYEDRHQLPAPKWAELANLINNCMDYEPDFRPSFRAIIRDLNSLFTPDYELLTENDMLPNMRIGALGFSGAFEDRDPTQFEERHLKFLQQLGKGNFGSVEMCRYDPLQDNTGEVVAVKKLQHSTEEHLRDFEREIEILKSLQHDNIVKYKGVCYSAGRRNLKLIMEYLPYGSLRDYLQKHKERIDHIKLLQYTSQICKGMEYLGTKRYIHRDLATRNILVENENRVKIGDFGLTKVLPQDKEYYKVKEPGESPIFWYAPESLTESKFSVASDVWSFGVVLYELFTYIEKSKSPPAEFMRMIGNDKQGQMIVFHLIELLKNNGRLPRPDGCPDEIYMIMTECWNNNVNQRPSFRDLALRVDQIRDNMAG
Test [4] shares this target. The settings on record: at 10 µM.
For test [5], the target named is T1, Tyrosine-protein kinase JAK3 (Homo sapiens) (UniProt P52333).
T1 sequence (whole entry): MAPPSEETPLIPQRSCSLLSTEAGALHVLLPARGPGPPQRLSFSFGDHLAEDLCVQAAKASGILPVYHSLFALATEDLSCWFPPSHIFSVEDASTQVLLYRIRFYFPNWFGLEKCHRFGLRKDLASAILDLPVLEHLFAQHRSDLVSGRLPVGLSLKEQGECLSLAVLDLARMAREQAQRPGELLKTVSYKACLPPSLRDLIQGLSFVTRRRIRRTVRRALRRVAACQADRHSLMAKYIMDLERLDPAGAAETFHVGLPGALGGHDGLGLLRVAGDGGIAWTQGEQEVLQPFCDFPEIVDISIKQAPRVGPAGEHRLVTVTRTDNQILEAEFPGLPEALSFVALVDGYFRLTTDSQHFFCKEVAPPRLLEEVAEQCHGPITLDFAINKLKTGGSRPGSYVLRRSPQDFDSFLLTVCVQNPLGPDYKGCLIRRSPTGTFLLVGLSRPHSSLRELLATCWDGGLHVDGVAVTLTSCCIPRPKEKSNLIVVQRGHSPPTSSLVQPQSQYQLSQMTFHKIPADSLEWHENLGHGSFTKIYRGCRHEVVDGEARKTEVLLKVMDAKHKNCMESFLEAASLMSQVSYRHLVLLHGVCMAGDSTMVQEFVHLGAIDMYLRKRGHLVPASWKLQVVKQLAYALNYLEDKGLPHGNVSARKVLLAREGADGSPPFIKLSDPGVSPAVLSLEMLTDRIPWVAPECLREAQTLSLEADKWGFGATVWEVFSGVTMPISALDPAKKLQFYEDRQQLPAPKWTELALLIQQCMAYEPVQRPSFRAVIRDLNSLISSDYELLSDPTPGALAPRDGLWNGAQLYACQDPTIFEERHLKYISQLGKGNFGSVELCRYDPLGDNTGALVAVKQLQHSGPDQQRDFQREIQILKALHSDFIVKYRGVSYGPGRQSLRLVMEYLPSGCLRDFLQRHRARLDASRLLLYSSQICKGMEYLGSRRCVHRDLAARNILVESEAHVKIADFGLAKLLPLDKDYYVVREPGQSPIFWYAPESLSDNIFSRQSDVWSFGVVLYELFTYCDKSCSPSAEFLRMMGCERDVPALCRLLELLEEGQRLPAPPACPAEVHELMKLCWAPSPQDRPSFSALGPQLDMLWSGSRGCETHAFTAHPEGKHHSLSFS
The settings on record: at 10 µM.

In test [6] the target is Mitogen-activated protein kinase 10 (Homo sapiens) (UniProt P53779). The settings on record: at 1 µM.
Sequence of Mitogen-activated protein kinase 10 (Homo sapiens) (P53779 whole entry): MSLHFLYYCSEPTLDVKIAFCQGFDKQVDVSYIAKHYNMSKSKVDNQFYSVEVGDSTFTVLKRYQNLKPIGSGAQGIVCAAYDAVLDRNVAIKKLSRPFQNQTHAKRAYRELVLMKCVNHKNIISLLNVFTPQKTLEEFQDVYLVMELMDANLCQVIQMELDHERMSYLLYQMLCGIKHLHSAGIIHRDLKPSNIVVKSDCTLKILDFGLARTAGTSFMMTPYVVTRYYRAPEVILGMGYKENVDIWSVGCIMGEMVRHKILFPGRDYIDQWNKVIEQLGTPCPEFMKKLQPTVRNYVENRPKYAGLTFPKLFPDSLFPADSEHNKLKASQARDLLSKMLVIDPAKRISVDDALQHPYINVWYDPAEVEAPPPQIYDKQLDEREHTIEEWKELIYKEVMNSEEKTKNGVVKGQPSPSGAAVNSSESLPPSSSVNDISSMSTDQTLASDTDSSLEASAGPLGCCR
Test [7] concerns the target T2, Interleukin-1 receptor-associated kinase 4 (Homo sapiens) (UniProt Q9NWZ3).
T2 sequence (whole entry): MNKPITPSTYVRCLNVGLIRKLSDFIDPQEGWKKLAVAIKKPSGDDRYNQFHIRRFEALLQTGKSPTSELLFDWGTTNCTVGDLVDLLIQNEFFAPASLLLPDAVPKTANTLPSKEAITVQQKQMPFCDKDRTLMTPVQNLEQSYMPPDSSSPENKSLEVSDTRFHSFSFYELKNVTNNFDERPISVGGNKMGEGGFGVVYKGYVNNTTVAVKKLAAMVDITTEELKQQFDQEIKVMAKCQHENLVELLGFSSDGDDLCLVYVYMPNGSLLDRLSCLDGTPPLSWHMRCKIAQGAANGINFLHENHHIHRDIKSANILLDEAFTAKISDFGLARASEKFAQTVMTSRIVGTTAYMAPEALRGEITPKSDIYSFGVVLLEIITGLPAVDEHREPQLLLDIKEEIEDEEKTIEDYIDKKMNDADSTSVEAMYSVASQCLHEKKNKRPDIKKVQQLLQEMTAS
The settings on record: at 1 µM.

Test [8] addresses T2, Interleukin-1 receptor-associated kinase 4 (Homo sapiens). The settings on record: at 10 µM.
Test [9] deals with Insulin receptor-related protein (Homo sapiens) (UniProt P14616). The settings on record: at 1 µM.
Sequence of Insulin receptor-related protein (Homo sapiens) (P14616 27-742 limits assumed): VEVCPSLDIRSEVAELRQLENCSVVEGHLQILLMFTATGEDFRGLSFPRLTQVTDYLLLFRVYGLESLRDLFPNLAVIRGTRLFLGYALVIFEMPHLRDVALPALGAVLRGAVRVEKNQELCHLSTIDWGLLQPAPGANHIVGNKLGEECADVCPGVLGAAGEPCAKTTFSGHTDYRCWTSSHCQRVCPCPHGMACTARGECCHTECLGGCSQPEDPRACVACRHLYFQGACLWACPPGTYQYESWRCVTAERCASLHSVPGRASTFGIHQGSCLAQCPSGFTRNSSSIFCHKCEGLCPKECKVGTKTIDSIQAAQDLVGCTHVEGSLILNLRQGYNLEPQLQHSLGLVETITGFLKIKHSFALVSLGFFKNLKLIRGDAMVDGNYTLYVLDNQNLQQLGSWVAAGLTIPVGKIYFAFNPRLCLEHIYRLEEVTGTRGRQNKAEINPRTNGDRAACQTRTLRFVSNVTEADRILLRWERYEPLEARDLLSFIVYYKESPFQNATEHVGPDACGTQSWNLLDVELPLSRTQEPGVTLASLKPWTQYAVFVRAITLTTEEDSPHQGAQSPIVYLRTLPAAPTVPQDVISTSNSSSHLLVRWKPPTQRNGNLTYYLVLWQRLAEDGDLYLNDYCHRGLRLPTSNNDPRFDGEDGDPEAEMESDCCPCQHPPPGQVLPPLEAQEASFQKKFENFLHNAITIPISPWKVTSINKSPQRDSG
Sequence of Insulin receptor-related protein (Homo sapiens) (P14616 747-1297 limits assumed): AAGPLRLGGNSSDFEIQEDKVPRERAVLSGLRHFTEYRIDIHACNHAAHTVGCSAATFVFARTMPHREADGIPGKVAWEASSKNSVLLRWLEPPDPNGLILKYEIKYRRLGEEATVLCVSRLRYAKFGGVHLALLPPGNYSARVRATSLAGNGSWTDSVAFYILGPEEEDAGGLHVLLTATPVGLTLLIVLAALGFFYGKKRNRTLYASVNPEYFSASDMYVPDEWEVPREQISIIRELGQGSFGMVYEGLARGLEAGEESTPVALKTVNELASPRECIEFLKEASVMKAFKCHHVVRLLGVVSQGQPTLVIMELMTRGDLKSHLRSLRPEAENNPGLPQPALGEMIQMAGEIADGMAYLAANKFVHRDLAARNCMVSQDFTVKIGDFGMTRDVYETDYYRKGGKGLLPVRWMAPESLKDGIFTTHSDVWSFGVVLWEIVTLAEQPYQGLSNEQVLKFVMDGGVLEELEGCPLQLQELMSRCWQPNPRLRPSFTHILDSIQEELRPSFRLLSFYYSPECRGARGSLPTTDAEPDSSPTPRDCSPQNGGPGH
The target is the same in test [10]. The settings on record: at 10 µM.
In test [11] the target is T3, Tyrosine-protein kinase ITK/TSK (Homo sapiens) (UniProt Q08881).
T3 sequence (whole entry): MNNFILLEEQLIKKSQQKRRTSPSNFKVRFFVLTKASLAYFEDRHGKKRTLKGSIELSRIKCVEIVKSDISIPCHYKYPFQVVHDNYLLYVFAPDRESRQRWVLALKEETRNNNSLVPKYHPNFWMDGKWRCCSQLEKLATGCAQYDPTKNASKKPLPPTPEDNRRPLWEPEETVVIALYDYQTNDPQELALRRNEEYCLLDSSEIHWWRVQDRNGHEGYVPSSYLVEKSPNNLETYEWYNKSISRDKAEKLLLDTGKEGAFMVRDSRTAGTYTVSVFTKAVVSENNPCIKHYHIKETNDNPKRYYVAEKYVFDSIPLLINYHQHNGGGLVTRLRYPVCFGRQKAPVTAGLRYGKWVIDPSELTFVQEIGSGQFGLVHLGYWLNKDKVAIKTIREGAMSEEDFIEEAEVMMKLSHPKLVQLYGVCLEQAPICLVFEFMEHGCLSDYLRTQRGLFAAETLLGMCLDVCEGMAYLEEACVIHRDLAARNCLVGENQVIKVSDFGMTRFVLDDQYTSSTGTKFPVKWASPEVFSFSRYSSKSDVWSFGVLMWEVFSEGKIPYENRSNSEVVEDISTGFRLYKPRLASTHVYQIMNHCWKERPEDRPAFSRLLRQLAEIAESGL
The settings on record: at 10 µM.

Test [12] has as its target T1, Tyrosine-protein kinase JAK3 (Homo sapiens). The settings on record: at 1 µM.
Test [13] concerns the target Mitogen-activated protein kinase 8 (Homo sapiens) (UniProt P45983). The settings on record: at 1 µM.
Test [14] shares this target. The settings on record: at 10 µM.
Test [15] deals with T3, Tyrosine-protein kinase ITK/TSK (Homo sapiens). The settings on record: at 1 µM.
Test [16] deals with Mitogen-activated protein kinase 9 (Homo sapiens) (UniProt P45984). The settings on record: at 1 µM.
Sequence of Mitogen-activated protein kinase 9 (Homo sapiens) (P45984 whole entry, looked up): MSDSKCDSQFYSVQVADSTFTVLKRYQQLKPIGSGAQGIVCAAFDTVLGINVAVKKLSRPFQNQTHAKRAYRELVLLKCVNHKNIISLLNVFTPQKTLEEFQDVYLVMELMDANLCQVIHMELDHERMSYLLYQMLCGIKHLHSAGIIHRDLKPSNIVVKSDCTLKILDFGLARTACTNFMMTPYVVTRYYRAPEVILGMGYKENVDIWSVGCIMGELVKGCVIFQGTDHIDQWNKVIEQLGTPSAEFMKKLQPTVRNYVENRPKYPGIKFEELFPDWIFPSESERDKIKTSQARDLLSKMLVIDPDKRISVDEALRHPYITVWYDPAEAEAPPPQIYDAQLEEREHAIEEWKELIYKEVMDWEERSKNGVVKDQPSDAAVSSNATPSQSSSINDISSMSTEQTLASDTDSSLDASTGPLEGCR
For test [17] the target is unchanged. The settings on record: at 10 µM.

Sequence of Interleukin-1 receptor-associated kinase 1 (Homo sapiens) (P51617 whole entry, looked up): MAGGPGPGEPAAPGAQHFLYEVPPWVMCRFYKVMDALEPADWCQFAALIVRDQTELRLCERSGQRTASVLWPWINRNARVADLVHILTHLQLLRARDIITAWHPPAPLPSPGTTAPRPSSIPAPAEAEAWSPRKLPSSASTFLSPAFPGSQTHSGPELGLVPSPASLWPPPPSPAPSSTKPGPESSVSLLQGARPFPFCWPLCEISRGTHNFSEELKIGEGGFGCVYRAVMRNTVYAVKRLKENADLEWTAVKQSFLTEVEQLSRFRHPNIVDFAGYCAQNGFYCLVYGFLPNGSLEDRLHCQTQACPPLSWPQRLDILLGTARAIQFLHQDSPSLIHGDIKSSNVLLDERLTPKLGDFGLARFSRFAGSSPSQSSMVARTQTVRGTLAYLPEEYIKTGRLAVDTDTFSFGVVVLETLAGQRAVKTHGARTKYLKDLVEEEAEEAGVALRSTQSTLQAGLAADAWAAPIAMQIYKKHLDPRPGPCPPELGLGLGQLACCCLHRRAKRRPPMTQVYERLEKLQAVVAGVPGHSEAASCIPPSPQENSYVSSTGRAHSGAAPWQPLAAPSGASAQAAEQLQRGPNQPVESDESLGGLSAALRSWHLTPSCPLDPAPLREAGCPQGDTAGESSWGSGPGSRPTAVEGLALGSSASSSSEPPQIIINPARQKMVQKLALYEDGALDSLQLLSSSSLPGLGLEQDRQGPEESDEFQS
Sequence of Mitogen-activated protein kinase 8 (Homo sapiens) (P45983 whole entry): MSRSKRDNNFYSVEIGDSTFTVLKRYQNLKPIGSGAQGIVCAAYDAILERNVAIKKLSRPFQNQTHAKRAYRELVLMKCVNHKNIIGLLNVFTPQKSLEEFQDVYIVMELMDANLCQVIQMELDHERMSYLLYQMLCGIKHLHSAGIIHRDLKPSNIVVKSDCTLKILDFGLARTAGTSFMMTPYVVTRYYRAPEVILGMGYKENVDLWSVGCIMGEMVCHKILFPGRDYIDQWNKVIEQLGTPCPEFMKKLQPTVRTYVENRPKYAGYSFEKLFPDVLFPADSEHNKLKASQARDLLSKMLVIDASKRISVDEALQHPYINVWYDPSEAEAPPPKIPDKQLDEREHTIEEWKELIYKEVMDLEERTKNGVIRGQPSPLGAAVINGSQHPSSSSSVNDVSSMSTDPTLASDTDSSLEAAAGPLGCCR

Take `COc1ccc(Cl)cc1NC(=O)Nc1cc(C)nc2ccccc12`: the residual activity is 96% in test [1]; 100% in test [2]; 124% in [3]; 155% in [4]; 145% in test [5]; 85% in test [6].

`CC(C)(C)c1nc2c3ccc(F)cc3c3c(=O)[nH]ccc3c2[nH]1`: the residual activity stood at 55% in test [1]; 62% in test [2]; 61% in [7]; 53% in [8]; 101% in [9]; 52% in test [10]. Moreover, the residual activity in [11] was 66%; in [3], -1%; in [4], 1%; in test [12] it was 1%; in test [5], 1%; in test [13], 32%. The figures for the residual activity in test [14] and in test [6] were 9% and -2%, respectively.

Turning to `COc1cc2ncnc(Nc3cccc(Cl)c3)c2cc1OC`, the residual activity was 84% in [1]; 35% in test [2]; 64% in test [7]; 5% in test [8]; 105% in test [9]; 102% in [10]. The residual activity in test [15] came out at 100%; in [11] it was 105%; in [3] it was 123%; in [4], 86%; in [12] it was 109%; in [5], 118%. For the same molecule, the residual activity was 112% in test [13], 122% in [14] and 73% in test [6].

As to `Nc1nccc(-c2c(-c3ccc(F)cc3)ncn2C2CCNCC2)n1`, the residual activity in test [9] was found to be 140%; in test [12], 120%; in test [5] it was 118%; in [6] it was 69%.

`NC(=O)c1ccc(-c2nc(-c3ccc4c(c3)OCCO4)c(-c3ccccn3)[nH]2)cc1`: the residual activity in test [8] came out at 97%; in test [9], 124%; in [13], 117%; in test [14], 87%.

Consider `Fc1ccc(-c2nc3n(c2-c2ccncc2)CCS3)cc1`, for which the residual activity in test [9] was found to be 128%; in [3] it was 99%; in [4], 100%; in test [14], 81%; in [16] it was 73%; in [17], 20%. For the same molecule, in [6], the residual activity is 14%.

Regarding `COc1cc2nccc(Oc3ccc(NC(=O)Nc4cc(C)on4)c(Cl)c3)c2cc1OC`, the residual activity in test [1] stood at 82%; in [9] it was 102%; in test [10], 29%; in [12], 100%; in test [5], 48%; in test [13] it was 120%. The residual activity in test [14] is 109%.

On to `Nc1ncnc2c1cnn2-c1ccccc1`, for which the residual activity in test [1] is 93%; in test [2], 84%; in test [8], 84%; in [9], 135%; in test [10], 93%; in test [15], 102%. Also, the residual activity turned out to be 97% in test [11]; 126% in test [3]; 93% in test [4]; 95% in [17]; 78% in test [6].

In the case of `O=S(=O)(NCCNC/C=C/c1ccc(Br)cc1)c1cccc2cnccc12`, the residual activity in test [2] was found to be 75%; in [11], 100%.

For the molecule `O=c1cc(N2CCOCC2)oc2c(-c3ccccc3)cccc12`, the residual activity in test [10] was determined as 75%; in test [14] it was 79%; in test [6], 70%.

With `Oc1cccc(-c2nc(N3CCOCC3)c3oc4ncccc4c3n2)c1`, the residual activity in test [9] was 128%; in test [10], 84%; in test [14] it was 77%; in [6] it was 91%.

On to `O=C1NC(=O)C(c2cn(CCCn3ccnc3)c3ccccc23)=C1Nc1ccccc1`, for which the residual activity stood at 81% in [1]; 76% in test [2]; 45% in test [7]; 32% in test [8]; 135% in [9]; 65% in test [10]. Moreover, the residual activity is 103% in test [3]; 39% in test [4]; 15% in [12]; 2% in test [5]; 109% in test [13]; 79% in test [14]. For the same molecule, the residual activity in [16] was 110%; in [17] it was 80%.
